Out of some 5,500 compounds screened, about 2,000 (36%) were called active. Roughly 18% stayed inconclusive and do not appear here. No stated cut-off is given here; in the data, active means normalized growth mostly below about 0.91 (no sharp cut-off); inconclusive means no clear call, values can overlap the other calls; inactive means mostly above about 0.92. The list shows a part of the results.
Experiment: chemical genetic growth profiling, strain panel (AID 1159580);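 further: tested at 20 µM; growth read once vehicle control cultures reached saturation at 30 °C; 1 = growth at the plate median or of vehicle wells; lower values mean less growth of the strain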
Conditions: growth OD

Measured: normalized growth

OCCN1C[C@@H](O)[C@@H](O)C(O)C1CO (stereo partly specified)
inactive: S. cerevisiae deletion strains, locus YKL009W, strain mrt4, hits give low values 1.01 | S. cerevisiae deletion strains, locus YKL068W, hits give low values 1.01 | S. cerevisiae deletion strains, locus YKL085W, strain MDH1 (second series), hits give low values 1 | S. cerevisiae deletion strains, locus YKL085W, strain MDH1, hits give low values 1 | S. cerevisiae deletion strains, locus YKL160W, strain elf1, hits give low values 1.01 | S. cerevisiae deletion strains, locus YKL190W, strain CNB1, hits give low values 1.02 | S. cerevisiae deletion strains, locus YKR001C, strain vps1, hits give low values 0.999 | S. cerevisiae deletion strains, locus YKR026C, strain gcn3, hits give low values 1.02 | S. cerevisiae deletion strains, locus YKR091W, strain srl3, hits give low values 1 | S. cerevisiae deletion strains, locus YLL001W, strain dnm1, hits give low values 1.02 | S. cerevisiae deletion strains, locus YLL026W, hits give low values 1.01 | S. cerevisiae deletion strains, locus YLL041C, strain sdh2, hits give low values 1 | S. cerevisiae deletion strains, locus YLR027C, strain aat2, hits give low values 0.992 | S. cerevisiae deletion strains, locus YLR039C, strain RIC1, hits give low values 0.958 | S. cerevisiae deletion strains, locus YLR058C, strain SHM2, hits give low values 1.02 | S. cerevisiae deletion strains, locus YLR102C, strain apc9, hits give low values 0.997 | S. cerevisiae deletion strains, locus YLR113W, strain HOG1, hits give low values 1.04 | S. cerevisiae deletion strains, locus YLR221C, strain rsa3, hits give low values 1.01 | S. cerevisiae deletion strains, locus YLR258W, strain gsy2, hits give low values 1 | S. cerevisiae deletion strains, locus YLR262C, strain YPT6 (second series), hits give low values 0.994 | S. cerevisiae deletion strains, locus YLR262C, strain YPT6, hits give low values 1 | S. cerevisiae deletion strains, locus YLR268W, strain sec22, hits give low values 1 | S. cerevisiae deletion strains, locus YLR320W, strain mms22, hits give low values 1.01 | S. cerevisiae deletion strains, locus YLR330W, strain CHS5, hits give low values 1.01 | S. cerevisiae deletion strains, locus YLR342W, strain FKS1 (second series), hits give low values 1.01 | S. cerevisiae deletion strains, locus YLR342W, strain FKS1, hits give low values 0.99 | S. cerevisiae deletion strains, locus YLR357W, strain rsc2, hits give low values 1 | S. cerevisiae deletion strains, locus YLR370C, strain arc18, hits give low values 1 | S. cerevisiae deletion strains, locus YLR371W, strain rom2, hits give low values 0.995 | S. cerevisiae deletion strains, locus YLR384C, strain iki3, hits give low values 1 | S. cerevisiae deletion strains, locus YLR418C, strain cdc73, hits give low values 0.977 | S. cerevisiae deletion strains, locus YML016C, strain PPZ1, hits give low values 1.01 | S. cerevisiae deletion strains, locus YML032C, strain rad52, hits give low values 1.01 | S. cerevisiae deletion strains, locus YML120C, strain ndi1, hits give low values 1.02 | S. cerevisiae deletion strains, locus YML124C, strain tub3, hits give low values 1.01 | S. cerevisiae deletion strains, locus YMR058W, strain fet3, hits give low values 1 | S. cerevisiae deletion strains, locus YMR078C, strain ctf18, hits give low values 1 | S. cerevisiae deletion strains, locus YMR125W, strain sto1, hits give low values 0.997 | S. cerevisiae deletion strains, locus YMR129W, hits give low values 0.997 | S. cerevisiae deletion strains, locus YMR205C, strain PFK2, hits give low values 1 | S. cerevisiae deletion strains, locus YMR223W, strain ubp8, hits give low values 1 | S. cerevisiae deletion strains, locus YMR231W, strain pep5, hits give low values 1 | S. cerevisiae deletion strains, locus YMR263W, strain SAP30, hits give low values 1.02 | S. cerevisiae deletion strains, locus YMR307W, strain GAS1, hits give low values 1.01 | S. cerevisiae deletion strains, locus YNL067W, strain RPL9B, hits give low values 1.02 | S. cerevisiae deletion strains, locus YNL071W, strain lat1, hits give low values 0.993 | S. cerevisiae deletion strains, locus YNL128W, strain TEP1, hits give low values 1.02 | S. cerevisiae deletion strains, locus YNL153C, strain GIM3, hits give low values 1.01 | S. cerevisiae deletion strains, locus YNL183C, strain NPR1, hits give low values 0.97 | S. cerevisiae deletion strains, locus YNL209W, strain ssb2, hits give low values 1 | S. cerevisiae deletion strains, locus YNL233W, strain BNI4, hits give low values 1.02 | S. cerevisiae deletion strains, locus YNL248C, strain rpa49, hits give low values 1.02 | S. cerevisiae deletion strains, locus YNL250W, strain rad50, hits give low values 1 | S. cerevisiae deletion strains, locus YNL271C, strain bni1, hits give low values 0.986 | S. cerevisiae deletion strains, locus YNL298W, strain CLA4, hits give low values 0.994 | S. cerevisiae deletion strains, locus YNL307C, strain MCK1, hits give low values 1.01 | S. cerevisiae deletion strains, locus YNL322C, strain KRE1 (second series), hits give low values 1.02 | S. cerevisiae deletion strains, locus YNL322C, strain KRE1, hits give low values 1.01 | S. cerevisiae deletion strains, locus YNR049C, strain mso1, hits give low values 1 | S. cerevisiae deletion strains, locus YNR052C, strain pop2, hits give low values 0.999 | S. cerevisiae deletion strains, locus YOL006C, strain TOP1, hits give low values 1.04 | S. cerevisiae deletion strains, locus YOL012C, strain htz1 1.11 | S. cerevisiae deletion strains, locus YOL147C, strain pex11, hits give low values 1 | S. cerevisiae deletion strains, locus YOR001W, strain rrp6, hits give low values 1 | S. cerevisiae deletion strains, locus YOR061W, strain CKA2, hits give low values 1.01 | S. cerevisiae deletion strains, locus YOR069W, strain VPS5, hits give low values 1.01 | S. cerevisiae deletion strains, locus YOR070C, strain gyp1, hits give low values 0.997 | S. cerevisiae deletion strains, locus YOR080W, strain dia2, hits give low values 1.01 | S. cerevisiae deletion strains, locus YOR083W, strain WHI5, hits give low values 1 | S. cerevisiae deletion strains, locus YOR106W, strain vam3, hits give low values 1.03 | S. cerevisiae deletion strains, locus YOR136W, strain idh2, hits give low values 0.998 | S. cerevisiae deletion strains, locus YOR144C, strain elg1, hits give low values 1 | S. cerevisiae deletion strains, locus YOR184W, strain ser1, hits give low values 1 | S. cerevisiae deletion strains, locus YOR231W, strain MKK1, hits give low values 1.01 | S. cerevisiae deletion strains, locus YOR265W, strain rbl2, hits give low values 0.988 | S. cerevisiae deletion strains, locus YOR270C, strain vph1, hits give low values 1.05 | S. cerevisiae deletion strains, locus YOR290C, strain snf2, hits give low values 1.01 | S. cerevisiae deletion strains, locus YOR316C, strain cot1, hits give low values 0.997 | S. cerevisiae deletion strains, locus YPL051W, strain arl3, hits give low values 1 | S. cerevisiae deletion strains, locus YPL055C, strain LGE1, hits give low values 1.05 | S. cerevisiae deletion strains, locus YPL078C, strain atp4, hits give low values 1.01 | S. cerevisiae deletion strains, locus YPL106C, strain sse1, hits give low values 1.03 | S. cerevisiae deletion strains, locus YPL240C, strain hsp82, hits give low values 1 | S. cerevisiae deletion strains, locus YPL241C, strain CIN2, hits give low values 1.01 | S. cerevisiae deletion strains, locus YPL256C, strain CLN2, hits give low values 1.02 | S. cerevisiae deletion strains, locus YPR119W, strain clb2, hits give low values 0.996 | S. cerevisiae deletion strains, locus YPR141C, strain kar3, hits give low values 1 | S. cerevisiae deletion strains, locus YPR163C, strain tif3, hits give low values 1 | S. cerevisiae deletion strains, locus YPR167C, strain met16, hits give low values 0.997 | S. cerevisiae deletion strains, strain wtn01, hits give low values 1 | S. cerevisiae strains, strain wild type, hits give low values 1.01

From PubChem BioAssay AID1159580 (chemical genetic matrix, 2015)
